# Source: PubChem BioAssay (EPA / NIEHS)
# Values joined by “and” are separate entries in the source; they are usually repeats but may differ in a detail not shown here. Equal values may be shown once. Results filed as inconclusive are left out. Some structures have more than one record in an assay (separate samples or runs), and their calls can disagree. Active and inactive are the calls of the source. Rule for the calls: active = hit-call score of the fitted dose curve at least 0.9, where 1 is the maximum; inconclusive = response in the unintended direction; inactive = score below 0.9.
# Test system: Sodium/Iodide Symporter (NIS), SLC5A5 (gene 6528)
# Test: CPHEA_Stoker_NIS_Inhibition_RAIU: CPHEA's Radioactive Iodide Uptake (RAIU) Assay for Sodium/Iodide Symporter (NIS) Inhibition, Stoker and Laws Labs (AID 2283841)
# In short: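 Iodide uptake read as CPM of intracellular 125I (final 329 pM) after 2 h room-temperature exposure in HEPES-buffered HBSS, pH 7.4. Human NIS-expressing HEK293T cells; six concentrations 0.001–100 uM, 0.5% DMSO, normalised to DMSO wells.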
Structure (SMILES),outcome,AC50
CCCN(CCC)c1c([N+](=O)[O-])cc(C(F)(F)F)cc1[N+](=O)[O-],inactive,
O=S(=O)(O)C(F)(F)C(F)(F)C(F)(F)C(F)(F)C(F)(F)C(F)(F)C(F)(F)C(F)(F)F,inactive,
COc1nn(CSP(=S)(OC)OC)c(=O)s1,inactive,
O=C(Nc1ccccc1)Nc1cnns1,inactive,
CCOC1Oc2ccc(OS(C)(=O)=O)cc2C1(C)C (stereo not drawn),inactive,
CC(C)(C)C(O)/C(=C\c1ccc(Cl)cc1Cl)n1cncn1 (stereo not drawn),,35.9 µM (active)
CCc1ccc(C(=O)NN(C(=O)c2cc(C)cc(C)c2)C(C)(C)C)cc1,inactive,
COP(=S)(OC)Oc1ccc(SC)c(C)c1,inactive,
CCN(CC)C(=O)SCc1ccc(Cl)cc1,,50 µM (active)
CCC(C)Nc1c([N+](=O)[O-])cc(C(C)(C)C)cc1[N+](=O)[O-] (stereo not drawn),inactive,
O=S1OCC2C(CO1)C1(Cl)C(Cl)=C(Cl)C2(Cl)C1(Cl)Cl (stereo not drawn),,50 µM (active)
O=C1c2ccccc2C(=O)N1SC(Cl)(Cl)Cl,,11.6 µM (active)
CCCN(CCOc1c(Cl)cc(Cl)cc1Cl)C(=O)n1ccnc1,,76.5 µM (active)
O=C(O)C(F)(F)C(F)(F)C(F)(F)C(F)(F)C(F)(F)C(F)(F)C(F)(F)F,inactive,
ClC1C(Cl)C(Cl)C(Cl)C(Cl)C1Cl (stereo not drawn),inactive,
CCC(C)(NC(=O)c1cc(Cl)c(C)c(Cl)c1)C(=O)CCl (stereo not drawn),,31.4 µM (active)
CC1(c2ccc(Oc3ccccc3)cc2)OC(=O)N(Nc2ccccc2)C1=O (stereo not drawn),inactive,
C[C@H]1[C@H](c2ccc(Cl)cc2)SC(=O)N1C(=O)NC1CCCCC1,inactive,
CC(C)OC(=O)Nc1cccc(Cl)c1,inactive,
CC[C@H](C)[C@H]1O[C@]2(C=C[C@@H]1C)C[C@@H]1C[C@@H](C/C=C(\C)[C@@H](O[C@H]3C[C@H](OC)[C@@H](O[C@H]4C[C@H](OC)[C@@H](O)[C@H](C)O4)[C@H](C)O3)[C@@H](C)/C=C/C=C3\CO[C@@H]4[C@H](O)C(C)=C[C@@H](C(=O)O1)[C@]34O)O2 (tested in a mixture with another compound),inactive,
N#Cc1c(Cl)c(Cl)c(Cl)c(C#N)c1Cl,inactive,
C#CCN1C(=O)COc2cc(F)c(N3C(=O)C4=C(CCCC4)C3=O)cc21,,50 µM (active)
Oc1ccc(Cl)cc1Cc1ccccc1,,50 µM (active) and 11.2 µM (active) and 21.7 µM (active)

# Molecular target: PGR (gene 5241) (UniProt P06401)
# Test: TOX21_PR_BLA_Followup_Antagonist_ratio: Tox21 HEK293 Progesterone Receptor (PR) Antagonism Beta-lactamase Follow-Up Assay, Ratio (AID 2283934);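 note: PR-UAS-bla HEK293T cells stimulated with 1 nM R5020 agonist for 16 hr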
# In short: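 Cells are plated, rested 6 hr, then dosed with test compound in DMSO and challenged with 1 nM promegestone. After 16 hr incubation, substrate loading for 2 h at room temperature precedes fluorescence reading; viability is measured in the same wells.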
# PGR (gene 5241), sequence (P06401 whole entry, looked up): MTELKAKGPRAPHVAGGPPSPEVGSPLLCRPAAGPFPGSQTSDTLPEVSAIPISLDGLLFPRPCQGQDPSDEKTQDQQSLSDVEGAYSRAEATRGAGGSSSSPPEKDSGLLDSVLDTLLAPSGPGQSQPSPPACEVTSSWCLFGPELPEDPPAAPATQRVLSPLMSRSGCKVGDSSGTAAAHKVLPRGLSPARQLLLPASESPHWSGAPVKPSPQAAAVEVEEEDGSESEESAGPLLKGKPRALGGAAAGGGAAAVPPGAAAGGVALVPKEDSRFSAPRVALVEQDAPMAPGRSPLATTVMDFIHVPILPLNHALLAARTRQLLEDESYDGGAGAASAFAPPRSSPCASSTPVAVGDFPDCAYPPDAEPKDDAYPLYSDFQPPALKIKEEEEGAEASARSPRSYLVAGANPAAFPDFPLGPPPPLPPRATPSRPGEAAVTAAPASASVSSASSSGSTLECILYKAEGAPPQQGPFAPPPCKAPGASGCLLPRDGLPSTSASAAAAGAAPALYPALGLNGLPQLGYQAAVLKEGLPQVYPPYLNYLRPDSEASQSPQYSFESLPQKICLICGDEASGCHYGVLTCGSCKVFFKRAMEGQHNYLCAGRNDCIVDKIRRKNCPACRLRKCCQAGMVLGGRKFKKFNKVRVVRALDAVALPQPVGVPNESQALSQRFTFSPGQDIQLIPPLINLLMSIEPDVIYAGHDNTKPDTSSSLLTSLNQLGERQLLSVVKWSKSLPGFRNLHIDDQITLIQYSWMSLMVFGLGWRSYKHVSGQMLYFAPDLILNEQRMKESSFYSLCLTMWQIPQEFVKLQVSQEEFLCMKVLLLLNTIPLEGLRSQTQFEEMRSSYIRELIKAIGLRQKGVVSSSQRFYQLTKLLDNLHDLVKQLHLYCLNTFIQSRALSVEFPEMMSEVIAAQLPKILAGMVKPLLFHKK
Structure (SMILES),AC50,outcome
CCCN(CCOc1c(Cl)cc(Cl)cc1Cl)C(=O)n1ccnc1,32.3 µM (active),
ClC1C(Cl)C(Cl)C(Cl)C(Cl)C1Cl (stereo not drawn),,inactive
COP(=S)(OC)Oc1ccc([N+](=O)[O-])cc1,38.4 µM (active),

# Test system: not listed separately
# Test: TOX21_PR_BLA_Followup_Agonist_viability: Viability Assessment in the Tox21 HEK293 Progesterone Receptor (PR) Agonism Beta-lactamase Follow-Up Assay (AID 2283935);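 note: signal loss means lower viability so actives are cytotoxic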
# In short: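 Cells were plated in medium with 2% charcoal-stripped FBS and rested 6 hr. Compounds in DMSO were then added for 16 hr at 37C, followed by the FRET substrate step and CellTiter-Glo luminescence after 30 min.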
row,Structure (SMILES),outcome
1,CCCN(CCOc1c(Cl)cc(Cl)cc1Cl)C(=O)n1ccnc1,inactive
2,ClC1C(Cl)C(Cl)C(Cl)C(Cl)C1Cl (stereo not drawn),inactive
3,COP(=S)(OC)Oc1ccc([N+](=O)[O-])cc1,inactive

# Test system: not listed separately
# Test: TOX21_PR_BLA_Followup_Antagonist_viability: Viability Assessment in the Tox21 HEK293 Progesterone Receptor (PR) Antagonism Beta-lactamase Follow-Up Assay (AID 2283936);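 note: cells exposed to compound with R5020 agonist for 16 h; hits lower the luminescence signal meaning cytotoxicity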
# In short: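 PR-UAS-bla HEK293T cells in medium with 2% charcoal-stripped FBS were treated with compounds plus R5020 for 16 hr at 37C. After the beta-lactamase read, CellTiter-Glo was added to the same wells and luminescence read after 30 min at room temperature.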
row,Structure (SMILES),outcome
1,CCCN(CCOc1c(Cl)cc(Cl)cc1Cl)C(=O)n1ccnc1,inactive
2,ClC1C(Cl)C(Cl)C(Cl)C(Cl)C1Cl (stereo not drawn),inactive
3,COP(=S)(OC)Oc1ccc([N+](=O)[O-])cc1,inactive

# Molecular target: PGR (gene 5241) (UniProt P06401)
# Test: TOX21_PR_LUC_Followup_Antagonist: Tox21 HEK293 Progesterone Receptor (PR) Antagonism Luciferase Follow-Up Assay (AID 2283938);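 note: curve fitted upward as signal gain over DMSO baseline despite antagonist label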
# Excerpt: TOX21_PR_LUC_Followup is a secondary assay for specificity for the TOX21_PR_BLA_Agonist assay. To differentiate true PR agonists from cytotoxic substances, this follow up assay is multiplexed with a cell viability assay.TOX21_PR_LUC_Followup_Antagonist is one of one assay component(s) measured or calculated from the TOX21_PR_LUC_Followup assay. It is designed to make measurements of luciferase induction, a form of inducible reporter, as detected with bioluminescence signals by CellTiter-Glo Luciferase-coupled ATP quantitation technologyData from the assay component TOX21_PR_LUC_Followup_Antagonist was analyzed into 1 assay endpoint. This assay endpoint, TOX21_PR_LUC_Followup_Antagonist, was analyzed in the positive analysis fitting direction relative to DMSO as the negative control and baseline of activity. Using a type of inducible reporter, gain-of-signal activity can be used to understand changes in the reporter gene as they relate to the gene NR3C3. Furthermore, this assay endpoint can be referred to as a primary readout, because the performed assay has only produced 1 assay endpoint. To generalize the intended target to other relatable targets, this assay endpoint is annotated to the nuclear receptor target family, where the subfamily is steroidal.
# Quality Control Precautions: Maintain cells below 85-90% confluence in culture medium. For assay purpose, the cells should be cultured in assay medium with 10% charcoal stripped FBS for 5 days with alternate day medium changed to fresh medium. […] Then 4 uL of ONE-Glo reagent (Promega, Madison, WI) was added to each plate using a BioRAPTR Flying Reagent Dispenser (FRD) workstation (Beckman Coulter, Indianapolis, IN, USA) and luminescence was quantified on a ViewLux (PerkinElmer, Shelton, CT) plate reader after 30 min incubation at room temperature.
Structure (SMILES),AC50,outcome
CCCN(CCOc1c(Cl)cc(Cl)cc1Cl)C(=O)n1ccnc1,57.9 µM (active),
ClC1C(Cl)C(Cl)C(Cl)C(Cl)C1Cl (stereo not drawn),,inactive
COP(=S)(OC)Oc1ccc([N+](=O)[O-])cc1,33.5 µM (active),

# Test system: not listed separately
# Test: TOX21_PR_LUC_Followup_Agonist_viability: Viability Assessment in the Tox21 HEK293 Progesterone Receptor (PR) Agonism Luciferase Follow-Up Assay (AID 2283941);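 note: compound exposure 16 h at 37 °C; loss of signal means cytotoxicity so actives lower viability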
# In short: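 Multiplexed viability endpoint of the PR agonist luciferase follow-up: HEK293-PR-A-luc cells treated 16 h at 37C, with viability scored as decrease in CellTiter-Glo ATP signal.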
row,Structure (SMILES),outcome
1,CCCN(CCOc1c(Cl)cc(Cl)cc1Cl)C(=O)n1ccnc1,inactive
2,ClC1C(Cl)C(Cl)C(Cl)C(Cl)C1Cl (stereo not drawn),inactive
3,COP(=S)(OC)Oc1ccc([N+](=O)[O-])cc1,inactive
